Holding throughout (assay): PBM; 200 nM protein, PBS
Conditions in all cases: dsDNA, one strand shown

Assay [1] addresses SHOX (Homo sapiens, UniProt O15266 103-189).
In assay [2] the target is CRX (Homo sapiens, UniProt O43186 26-111).
Assay [3] concerns the target HOXA7 (Homo sapiens, UniProt P31268 116-202).
The target of assay [4] is CRX (Homo sapiens, UniProt O43186 26-111, E42D).
Assay [5] has as its target MSX2 (Homo sapiens, UniProt P35548 130-214, R199I).
Assay [6] has as its target SHOX (Homo sapiens, UniProt O15266 103-189, R173C).
Assay [7] has as its target MSX2 (Homo sapiens, UniProt P35548 130-214).
Assay [8] concerns the target MSX2 (Homo sapiens, UniProt P35548 130-214, F161Y).
In assay [9] the target is HOXA7 (Homo sapiens, UniProt P31268 116-202, W177C).
In assay [10] the target is NKX3-2 (Homo sapiens, UniProt P78367 192-278, P234S).
For assay [11], the target named is CRX (Homo sapiens, UniProt O43186 26-111, R41L).
Assay [12] has as its target NKX3-2 (Homo sapiens, UniProt P78367 192-278).
The target in assay [13] is T1, SIX6 (Homo sapiens, UniProt O95475 114-200, L167I).
T1 sequence: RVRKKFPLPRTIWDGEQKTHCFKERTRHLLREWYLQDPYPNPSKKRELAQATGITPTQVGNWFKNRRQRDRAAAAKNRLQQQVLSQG

In assay [14] the target is T2, SIX6 (Homo sapiens, UniProt O95475 114-200, L143V).
T2 sequence: T1 sequence with L30V, I54L

Assay [15] concerns the target T3, SIX6 (Homo sapiens, UniProt O95475 114-200, H141N).
T3 sequence: T1 sequence with H28N, I54L

Assay [16] deals with T4, SIX6 (Homo sapiens, UniProt O95475 114-200, T165P).
T4 sequence: T1 sequence with T52P, I54L

For assay [17], the target named is T5, SIX6 (Homo sapiens, UniProt O95475 114-200, L167M).
T5 sequence: T1 sequence with I54M

Assay [18] addresses T6, SIX6 (Homo sapiens, UniProt O95475 114-200, L143M).
T6 sequence: T1 sequence with L30M, I54L

Assay [19] deals with T7, SIX6 (Homo sapiens, UniProt O95475 114-200, L143I).
T7 sequence: T1 sequence with L30I, I54L

Assay [20] deals with T8, SIX6 (Homo sapiens, UniProt O95475 114-200, T165G).
T8 sequence: T1 sequence with T52G, I54L

Assay [21] deals with T9, SIX6 (Homo sapiens, UniProt O95475 114-200, T139Q).
T9 sequence: T1 sequence with T26Q, I54L

The target of assay [22] is T10, SIX6 (Homo sapiens, UniProt O95475 114-200, T165A).
T10 sequence: T1 sequence with T52A, I54L

In assay [23] the target is T11, SIX6 (Homo sapiens, UniProt O95475 114-200, L167V).
T11 sequence: T1 sequence with I54V

For assay [24], the target named is T12, SIX6 (Homo sapiens, UniProt O95475 114-200).
T12 sequence: T1 sequence with I54L

The target in assay [25] is T13, SIX6 (Homo sapiens, UniProt O95475 114-200, T165I).
T13 sequence: T1 sequence with T52I, I54L

The target of assay [26] is T14, NKX2-4 (Homo sapiens, UniProt Q9H2Z4 175-261, P217L).
T14 sequence: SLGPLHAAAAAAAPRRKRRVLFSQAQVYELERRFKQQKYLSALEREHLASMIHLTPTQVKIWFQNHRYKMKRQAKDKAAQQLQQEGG

For assay [27], the target named is T15, VENTX (Homo sapiens, UniProt O95231 78-163, R121Q).
T15 sequence: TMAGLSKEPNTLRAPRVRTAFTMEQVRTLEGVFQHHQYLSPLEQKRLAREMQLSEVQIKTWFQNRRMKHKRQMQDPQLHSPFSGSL

Assay [28] has as its target T16, VENTX (Homo sapiens, UniProt O95231 78-163).
T16 sequence: T15 sequence with Q44R

Assay [29] has as its target T17, NKX2-4 (Homo sapiens, UniProt Q9H2Z4 175-261, T231S).
T17 sequence: T14 sequence with L43P, T57S

For assay [30], the target named is T18, VENTX (Homo sapiens, UniProt O95231 78-163, Y115F).
T18 sequence: T15 sequence with Y38F, Q44R

In assay [31] the target is T19, NKX2-4 (Homo sapiens, UniProt Q9H2Z4 175-261).
T19 sequence: T14 sequence with L43P

The target in assay [32] is ALX1 (Homo sapiens, UniProt Q15699 118-204, L144V).
Assay [33] concerns the target ALX3 (Homo sapiens, UniProt O95076 139-225, N203Q).
Assay [34] deals with ALX1 (Homo sapiens, UniProt Q15699 118-204, L144R).
Assay [35] addresses ALX3 (Homo sapiens, UniProt O95076 139-225).
Assay [36] addresses T20, NKX2-4 (Homo sapiens, UniProt Q9H2Z4 175-261, R246Q).
T20 sequence: T14 sequence with L43P, R72Q

Assay [37] has as its target ALX3 (Homo sapiens, UniProt O95076 139-225, L168Q).
For assay [38], the target named is ALX3 (Homo sapiens, UniProt O95076 139-225, L168V).
The target in assay [39] is ALX1 (Homo sapiens, UniProt Q15699 118-204).
For assay [40], the target named is ALX3 (Homo sapiens, UniProt O95076 139-225, N203S).
Assay [41] concerns the target HOXD13 (Homo sapiens, UniProt P35453 263-343, T313R).
For assay [42], the target named is HOXD13 (Homo sapiens, UniProt P35453 263-343).
Assay [43] addresses HOXD13 (Homo sapiens, UniProt P35453 263-343, T313A).

Where a chain is given by its changes, count along the chain named.

Sequence of SHOX (Homo sapiens, UniProt O15266 103-189, R173C) (O15266 103-189 R173C): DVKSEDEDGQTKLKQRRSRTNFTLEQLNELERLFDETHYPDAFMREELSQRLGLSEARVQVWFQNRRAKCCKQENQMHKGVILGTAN
Sequence of SHOX (Homo sapiens, UniProt O15266 103-189) (O15266 103-189): as the sequence (O15266 103-189 R173C) above, with C71R counted along it
Sequence of ALX3 (Homo sapiens, UniProt O95076 139-225, N203S) (O95076 139-225 N203S): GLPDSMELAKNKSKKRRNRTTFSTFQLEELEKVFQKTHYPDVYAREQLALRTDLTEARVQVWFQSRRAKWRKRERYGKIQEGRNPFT
Sequence of ALX3 (Homo sapiens, UniProt O95076 139-225) (O95076 139-225): as the sequence (O95076 139-225 N203S) above, with S65N counted along it
Sequence of ALX3 (Homo sapiens, UniProt O95076 139-225, N203Q) (O95076 139-225 N203Q): as the sequence (O95076 139-225 N203S) above, with S65Q counted along it
Sequence of ALX3 (Homo sapiens, UniProt O95076 139-225, L168V) (O95076 139-225 L168V): as the sequence (O95076 139-225 N203S) above, with L30V, S65N counted along it
Sequence of ALX3 (Homo sapiens, UniProt O95076 139-225, L168Q) (O95076 139-225 L168Q): as the sequence (O95076 139-225 N203S) above, with L30Q, S65N counted along it
Sequence of HOXA7 (Homo sapiens, UniProt P31268 116-202) (P31268 116-202): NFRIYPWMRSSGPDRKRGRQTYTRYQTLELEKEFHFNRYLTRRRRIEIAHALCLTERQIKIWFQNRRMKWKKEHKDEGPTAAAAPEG
Sequence of HOXA7 (Homo sapiens, UniProt P31268 116-202, W177C) (P31268 116-202 W177C): as the sequence (P31268 116-202) above, with W62C counted along it
Sequence of ALX1 (Homo sapiens, UniProt Q15699 118-204, L144V) (Q15699 118-204 L144V): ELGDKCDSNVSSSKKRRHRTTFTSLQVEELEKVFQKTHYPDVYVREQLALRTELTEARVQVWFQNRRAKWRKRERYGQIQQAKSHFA
Sequence of CRX (Homo sapiens, UniProt O43186 26-111) (O43186 26-111): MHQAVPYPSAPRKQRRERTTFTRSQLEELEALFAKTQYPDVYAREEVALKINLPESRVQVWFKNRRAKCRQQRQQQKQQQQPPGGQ
Sequence of ALX1 (Homo sapiens, UniProt Q15699 118-204) (Q15699 118-204): as the sequence (Q15699 118-204 L144V) above, with V27L counted along it
Sequence of CRX (Homo sapiens, UniProt O43186 26-111, R41L) (O43186 26-111 R41L): as the sequence (O43186 26-111) above, with R16L counted along it
Sequence of MSX2 (Homo sapiens, UniProt P35548 130-214) (P35548 130-214): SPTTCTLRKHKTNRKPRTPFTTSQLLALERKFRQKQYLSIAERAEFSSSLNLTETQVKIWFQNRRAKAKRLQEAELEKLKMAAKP
Sequence of HOXD13 (Homo sapiens, UniProt P35453 263-343, T313R) (P35453 263-343 T313R): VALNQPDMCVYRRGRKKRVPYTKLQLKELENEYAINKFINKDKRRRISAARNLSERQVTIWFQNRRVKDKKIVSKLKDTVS
Sequence of CRX (Homo sapiens, UniProt O43186 26-111, E42D) (O43186 26-111 E42D): as the sequence (O43186 26-111) above, with E17D counted along it
Sequence of HOXD13 (Homo sapiens, UniProt P35453 263-343, T313A) (P35453 263-343 T313A): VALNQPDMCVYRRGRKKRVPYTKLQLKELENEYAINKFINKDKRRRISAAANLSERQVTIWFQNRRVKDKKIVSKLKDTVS
Sequence of NKX3-2 (Homo sapiens, UniProt P78367 192-278) (P78367 192-278): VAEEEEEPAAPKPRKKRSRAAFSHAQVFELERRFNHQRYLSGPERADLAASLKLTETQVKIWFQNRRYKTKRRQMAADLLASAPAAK
Sequence of NKX3-2 (Homo sapiens, UniProt P78367 192-278, P234S) (P78367 192-278 P234S): as the sequence (P78367 192-278) above, with P43S counted along it
Sequence of HOXD13 (Homo sapiens, UniProt P35453 263-343) (P35453 263-343): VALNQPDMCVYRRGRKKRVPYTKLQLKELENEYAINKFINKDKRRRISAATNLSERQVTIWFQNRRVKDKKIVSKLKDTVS
Sequence of MSX2 (Homo sapiens, UniProt P35548 130-214, F161Y) (P35548 130-214 F161Y): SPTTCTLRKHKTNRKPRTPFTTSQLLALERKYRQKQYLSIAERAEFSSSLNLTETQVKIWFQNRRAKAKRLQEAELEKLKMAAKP
Sequence of MSX2 (Homo sapiens, UniProt P35548 130-214, R199I) (P35548 130-214 R199I): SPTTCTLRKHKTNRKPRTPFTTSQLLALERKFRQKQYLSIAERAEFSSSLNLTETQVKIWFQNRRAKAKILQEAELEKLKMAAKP
Sequence of ALX1 (Homo sapiens, UniProt Q15699 118-204, L144R) (Q15699 118-204 L144R): as the sequence (Q15699 118-204 L144V) above, with V27R counted along it

GCCTCGCC: the binding signal with SHOX [1] is 7.06 upbm affinity estimate (log intensity, higher = more binding, comparable within an allelic series); with CRX [2], 8.26 upbm affinity estimate (log intensity, higher = more binding, comparable within an allelic series); with HOXA7 [3], 8.38 upbm affinity estimate (log intensity, higher = more binding, comparable within an allelic series); in the assay with CRX [4], 8.29 upbm affinity estimate (log intensity, higher = more binding, comparable within an allelic series); in the assay with MSX2 [5] it was 9.34 upbm affinity estimate (log intensity, higher = more binding, comparable within an allelic series); with SHOX [6] it was 7.02 upbm affinity estimate (log intensity, higher = more binding, comparable within an allelic series). The binding signal with MSX2 [7] is 9.36 upbm affinity estimate (log intensity, higher = more binding, comparable within an allelic series); in the assay with MSX2 [8] it was 9.46 upbm affinity estimate (log intensity, higher = more binding, comparable within an allelic series); with HOXA7 [9] it was 8.26 upbm affinity estimate (log intensity, higher = more binding, comparable within an allelic series); with NKX3-2 [10], 10.6 upbm affinity estimate (log intensity, higher = more binding, comparable within an allelic series); in the assay with CRX [11], 8.24 upbm affinity estimate (log intensity, higher = more binding, comparable within an allelic series); in the assay with NKX3-2 [12] it was 10.4 upbm affinity estimate (log intensity, higher = more binding, comparable within an allelic series).
With CGACCGCC, the binding signal is 7.14 upbm affinity estimate (log intensity, higher = more binding, comparable within an allelic series) with SHOX [1]; 8.99 upbm affinity estimate (log intensity, higher = more binding, comparable within an allelic series) with SIX6 [13]; 8.82 upbm affinity estimate (log intensity, higher = more binding, comparable within an allelic series) with SIX6 [14]; 8.95 upbm affinity estimate (log intensity, higher = more binding, comparable within an allelic series) in the assay with SIX6 [15]; 8.87 upbm affinity estimate (log intensity, higher = more binding, comparable within an allelic series) with SIX6 [16]; 9.03 upbm affinity estimate (log intensity, higher = more binding, comparable within an allelic series) in the assay with SIX6 [17]. The binding signal in the assay with SIX6 [18] is 8.84 upbm affinity estimate (log intensity, higher = more binding, comparable within an allelic series); with SIX6 [19], 8.91 upbm affinity estimate (log intensity, higher = more binding, comparable within an allelic series); in the assay with SIX6 [20], 9.05 upbm affinity estimate (log intensity, higher = more binding, comparable within an allelic series); with SIX6 [21], 8.92 upbm affinity estimate (log intensity, higher = more binding, comparable within an allelic series); with SIX6 [22], 8.95 upbm affinity estimate (log intensity, higher = more binding, comparable within an allelic series); in the assay with SHOX [6], 7.26 upbm affinity estimate (log intensity, higher = more binding, comparable within an allelic series). Further, the binding signal is 8.84 upbm affinity estimate (log intensity, higher = more binding, comparable within an allelic series) with SIX6 [23]; 8.95 upbm affinity estimate (log intensity, higher = more binding, comparable within an allelic series) with SIX6 [24]; 9.02 upbm affinity estimate (log intensity, higher = more binding, comparable within an allelic series) in the assay with SIX6 [25].
For GCCGTAGC, the binding signal with SHOX [1] was 6.96 upbm affinity estimate (log intensity, higher = more binding, comparable within an allelic series); in the assay with NKX2-4 [26], 9.17 upbm affinity estimate (log intensity, higher = more binding, comparable within an allelic series); with VENTX [27], 7.91 upbm affinity estimate (log intensity, higher = more binding, comparable within an allelic series); in the assay with VENTX [28], 7.82 upbm affinity estimate (log intensity, higher = more binding, comparable within an allelic series); in the assay with NKX2-4 [29] it was 9.15 upbm affinity estimate (log intensity, higher = more binding, comparable within an allelic series); with VENTX [30], 7.86 upbm affinity estimate (log intensity, higher = more binding, comparable within an allelic series). In addition, the binding signal with NKX2-4 [31] is 9.34 upbm affinity estimate (log intensity, higher = more binding, comparable within an allelic series); with ALX1 [32] it was 6.19 upbm affinity estimate (log intensity, higher = more binding, comparable within an allelic series); in the assay with ALX3 [33], 7.67 upbm affinity estimate (log intensity, higher = more binding, comparable within an allelic series); in the assay with SHOX [6], 7.22 upbm affinity estimate (log intensity, higher = more binding, comparable within an allelic series); with ALX1 [34], 6.26 upbm affinity estimate (log intensity, higher = more binding, comparable within an allelic series); with ALX3 [35] it was 7.55 upbm affinity estimate (log intensity, higher = more binding, comparable within an allelic series). Besides, the binding signal is 9.33 upbm affinity estimate (log intensity, higher = more binding, comparable within an allelic series) with NKX2-4 [36]; 7.74 upbm affinity estimate (log intensity, higher = more binding, comparable within an allelic series) in the assay with ALX3 [37]; 7.76 upbm affinity estimate (log intensity, higher = more binding, comparable within an allelic series) in the assay with ALX3 [38]; 6.18 upbm affinity estimate (log intensity, higher = more binding, comparable within an allelic series) with ALX1 [39]; 7.68 upbm affinity estimate (log intensity, higher = more binding, comparable within an allelic series) in the assay with ALX3 [40].
As to CCTCTCCG, the binding signal in the assay with SHOX [1] is 6.97 upbm affinity estimate (log intensity, higher = more binding, comparable within an allelic series); in the assay with SIX6 [13], 8.93 upbm affinity estimate (log intensity, higher = more binding, comparable within an allelic series); with SIX6 [14], 8.82 upbm affinity estimate (log intensity, higher = more binding, comparable within an allelic series); with HOXA7 [3] it was 8.27 upbm affinity estimate (log intensity, higher = more binding, comparable within an allelic series); with SIX6 [15] it was 8.83 upbm affinity estimate (log intensity, higher = more binding, comparable within an allelic series); with SIX6 [16], 8.87 upbm affinity estimate (log intensity, higher = more binding, comparable within an allelic series). For the same sequence, the binding signal with SIX6 [17] was 8.89 upbm affinity estimate (log intensity, higher = more binding, comparable within an allelic series); in the assay with SIX6 [18], 8.93 upbm affinity estimate (log intensity, higher = more binding, comparable within an allelic series); in the assay with SIX6 [19], 8.91 upbm affinity estimate (log intensity, higher = more binding, comparable within an allelic series); with SIX6 [20], 8.85 upbm affinity estimate (log intensity, higher = more binding, comparable within an allelic series); with SIX6 [21] it was 8.89 upbm affinity estimate (log intensity, higher = more binding, comparable within an allelic series); with ALX3 [33], 7.63 upbm affinity estimate (log intensity, higher = more binding, comparable within an allelic series). In addition, the binding signal is 9.4 upbm affinity estimate (log intensity, higher = more binding, comparable within an allelic series) with HOXD13 [41]; 8.98 upbm affinity estimate (log intensity, higher = more binding, comparable within an allelic series) with SIX6 [22]; 7.06 upbm affinity estimate (log intensity, higher = more binding, comparable within an allelic series) with SHOX [6]; 9.42 upbm affinity estimate (log intensity, higher = more binding, comparable within an allelic series) with HOXD13 [42]; 8.9 upbm affinity estimate (log intensity, higher = more binding, comparable within an allelic series) in the assay with SIX6 [23]; 7.51 upbm affinity estimate (log intensity, higher = more binding, comparable within an allelic series) in the assay with ALX3 [35]. For the same sequence, the binding signal with SIX6 [24] was 8.77 upbm affinity estimate (log intensity, higher = more binding, comparable within an allelic series); with ALX3 [37], 7.69 upbm affinity estimate (log intensity, higher = more binding, comparable within an allelic series); with SIX6 [25] it was 8.86 upbm affinity estimate (log intensity, higher = more binding, comparable within an allelic series); in the assay with HOXD13 [43], 9.42 upbm affinity estimate (log intensity, higher = more binding, comparable within an allelic series); in the assay with ALX3 [38] it was 7.6 upbm affinity estimate (log intensity, higher = more binding, comparable within an allelic series); in the assay with HOXA7 [9], 8.41 upbm affinity estimate (log intensity, higher = more binding, comparable within an allelic series). The binding signal in the assay with ALX3 [40] was 7.61 upbm affinity estimate (log intensity, higher = more binding, comparable within an allelic series).
As to GTTAGTCA, the binding signal with SHOX [1] was 8.37 upbm affinity estimate (log intensity, higher = more binding, comparable within an allelic series).
Still for that read-out and setting: for GAAAAGTA the value was 7.94 upbm affinity estimate (log intensity, higher = more binding, comparable within an allelic series).

The record behind these values is publication PMC11006913.
